Data from PubChem BioAssay (NCI).
This is part of a sample that, as a whole, favours compounds with a hit. Of some 83,000 tested, about 20% had one in any assay.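 Assay: single dose, 48 h. Readout: percent growth (0 = no net growth; negative = cell death). Active: <10.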 Activity calls are given as the source filed them.

The molecules below were run on HL-60(TB) leukemia (assay: NCI-60 one-dose screen, 48 h (100 = growth as untreated, 0 = no growth, -100 = all killed)). Conditions: 10 µM unless noted.

Structure (SMILES)	growth
CCCCCCCC/C=C\CCCCCCCCOc1ccc(CC(=O)NCC[N+]2(C)CCOCC2)cc1	-14% (active)
NC(=NCCCOc1ccc(F)cc1)Nc1ccc(I)cc1	72.6% (inactive)
O=C(NCOC(O)C(Cl)(Cl)Cl)NCOC(O)C(Cl)(Cl)Cl (centres undefined)	0.027% (active)
CC(C)C[C@H](NC(=O)Cn1cccc(CNC(=O)c2ccccc2)c1=O)B(O)O	-51.3% (active)
COc1ccc(C2CC(c3ccc(Cl)cc3)=NN2/C=C2\SC(=S)N(NC(=O)Cc3ccccc3Nc3c(Cl)cccc3Cl)C2=O)cc1 (centres undefined)	64.7% (inactive)
Cc1nc(-c2ccccc2)cc2c(O)c(C(=O)N/N=C/c3ccc(N(C)C)cc3)[nH]c(=O)c12	116% (inactive)
COc1ccc(C2CC(c3cc(OC)c(OC)c(OC)c3)=NN2)cc1 (centres undefined)	60.1% (inactive)
O=C(Cc1nc2cc(Cl)c(Cl)cc2nc1CC(=O)c1ccccc1)c1ccccc1	29.7% (inactive)
C#CC#CC#CC#CC#CC#CC#CC#CCC1OC[C@H](COC(=O)O[C@@H](C(=O)O[C@H]2C[C@@]3(O)[C@@H](OC(=O)c4ccccc4)[C@@H]4[C@]5(OC(C)=O)CO[C@@H]5C[C@H](O)[C@@]4(C)C(=O)[C@H](OC(C)=O)C(=C2C)C3(C)C)[C@@H](NC(=O)c2ccccc2)c2ccccc2)O1 (some centres undefined)	8.1% (active)
COc1ccc(C(=O)c2cc(OC)c(OC)c(OC)c2)cc1/C=C/C(=O)c1ccc(O)cc1	14.2% (inactive)
Nc1cc(C(=O)O)[nH]c(=S)n1	123% (inactive)
C/C(=N\NC(=O)CC#N)c1cc2cc(Cl)ccc2o1	99.4% (inactive)
O=C1NC(=O)[C@@H](c2cn3c4c(cccc24)CCC3)[C@@H]1c1c[nH]c2ccccc12	-21% (active)
CCOC(=O)c1c(O)c2cc(-c3ccccc3)nc(OCC)c2c(=O)n1C	156% (inactive)
CN(C)Cc1ccc(NC(=O)c2cncc(C#Cc3cnc(N)c4ncccc34)c2)cc1C(F)(F)F	31.1% (inactive)
COc1ccc(-c2cnoc2-c2ccc(OC)cc2O)cc1	26.4% (inactive)
NC[C@@](O)(c1ccc(Cl)cc1)c1ccc(-c2cn[nH]c2)cc1	-42.8% (active)
Nc1nc2c(c3ncncc13)C(c1cccc(C(F)(F)F)c1)Cc1ncncc1-2 (centres undefined)	10.7% (inactive)
OCCN1CCOCC1	121% (inactive)
Oc1[nH]c2ccccc2c1/C=c1/cc2c(c(-c3ccc(C(F)(F)F)cc3)n1)=Nc1ccccc1-2	19.2% (inactive)

Structure (SMILES)	growth
Cn1c2ccc(Br)cc2c2c3c(c4c5ccccc5[nH]c4c21)C(=O)N(O)C3=O	-58.6% (active)
N#C/C(=C\c1ccc2c(c1)OCO2)n1nnc2ccccc21	-10.9% (active)
Cn1cc(Nc2nccc(-c3ccc(N4CCCC4)c(C#N)c3)n2)cn1	-17.8% (active)
COc1cccc(/C=C2\Oc3cc(OCCCN4CCCC4)ccc3C2=O)c1	81% (inactive)
c1csc(-c2ccc(CNc3c4ccccc4nc4ccccc34)cc2)c1	-56.7% (active)
O=C(COc1cccc(/C=C2\Oc3ccc4ccccc4c3C2=O)c1)c1ccc(Cl)cc1	107% (inactive)
c1ccc2c(-c3nc(-c4c[nH]c5ccncc45)cs3)c[nH]c2c1	45.9% (inactive)
Cc1sc2nc(NCCc3cccs3)[nH]c(=O)c2c1C	102% (inactive)
COc1cc(/C=C/c2cc(O)c(C(C)=O)c(O)c2)cc2c1O[C@]1(C)CC[C@@H](O)C(C)(C)[C@H]1C2	28.1% (inactive)
CN(C)c1ccc(-c2nc3ncc(Br)cc3o2)cc1	85.8% (inactive)
O=C1CCC(=O)N1C1CCCCC1	92.5% (inactive)
CCC(C)CC(N)O (centres undefined)	120% (inactive)
C#CCOC(=O)[C@]1(C)CCC[C@]2(C)[C@H]3C[C@H]4C(C(C)C)=C[C@]3(CC[C@H]21)[C@@H]1C(=O)CCC(=O)[C@@H]14	64.7% (inactive)
Cc1cc(Cl)ccc1Nc1nc(C(F)(F)F)ccc1C(=O)N/N=C/c1cccc(O)c1	4.08% (active)
NC(CCCC(N)C(=O)c1ccccc1)C(=O)O (centres undefined)	94.3% (inactive)
Cn1cc(-c2nc(-c3c[nH]c4ncccc34)cs2)c2cc(Cl)ccc21	55.8% (inactive)
COc1ccc2nc3c(n2c1)C(=O)C(=O)c1ccccc1-3	-48.9% (active)
COc1ccc2c3c(ccc2c1)C(=O)/C(=C\O)CC3	75.1% (inactive)
S=c1[nH]nc(Cc2ccccc2)c(=S)[nH]1	98.5% (inactive)
